Data: PubChem BioAssay (NCI)
This is part of a sample that, as a whole, favours compounds with a hit. Of some 79,000 tested, about 15% had one in any assay. Cut-off read from the data, not from the text of the source: active = growth inhibition above about 70%; inactive = the rest.

Legend:
[1] = NCI Yeast Anticancer Drug Screen. Data for the rad50 strain (AID 155);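 note: 0% = growth of vehicle-only cultures of the same strain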; details: S. cerevisiae rad50 strain growth inhibition; at 50.0 µM; hits give high values
In short: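 Growth of the mutant yeast was measured after compound exposure and referenced to vehicle-treated cultures.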

[2] = NCI Yeast Anticancer Drug Screen. Data for the mec2-1 strain (AID 157); details: S. cerevisiae mec2-1 strain, at 50.0 µM, hits give high values
In short: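 Readout is yeast growth inhibition, normalised to vehicle-treated controls, in the mec2-1 strain exposed to compound.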

[3] = NCI Yeast Anticancer Drug Screen. Data for the sgs1 mgt1 strain (AID 161);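 note: 0% = growth of cultures given vehicle only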; details: S. cerevisiae sgs1 mgt1 strain, at 50.0 µM, hits give high values
In short: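 Percent growth inhibition was derived by comparing compound-exposed mutant yeast with vehicle-exposed cultures. The strain carries alterations in DNA damage repair.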

[4] = NCI Yeast Anticancer Drug Screen. Data for the cln2 rad14 strain (AID 165);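 note: 0% = growth equal to vehicle treated cultures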; details: S. cerevisiae cln2 rad14 strain, at 50.0 µM, hits give high values
In short: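 Relative to vehicle controls, growth inhibition of compound-treated cln2 rad14 yeast was recorded.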

[5] = NCI Yeast Anticancer Drug Screen. Data for the bub3 strain (AID 167); details: S. cerevisiae bub3 mutant strain, at 50.0 µM, hits give high values
In short: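 Whole-cell yeast assay. The mutant strain was incubated with compounds, and growth inhibition was determined by comparison with vehicle-treated cells.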

[6] = NCI Yeast Anticancer Drug Screen. Data for the mlh1 rad18 strain (AID 175); details: S. cerevisiae mlh1 rad18 strain growth inhibition; at 50.0 µM; hits give high values
In short: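 Test agents were incubated with a yeast strain of defined genotype (DNA damage repair defect). Inhibition of growth was derived by comparison with vehicle-exposed cultures.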

Measured: growth inhibition

CCCCCCCN(CCCCCCC)CC(O)c1cc2ccccc2c2cc(Br)ccc12 (stereo not given)
inactive: [1] -52.9% | [2] -33% | [3] -41% | [4] -25% | [5] -69.1% | [6] -109%

CCO/C=C1/C(=O)N(C)c2c1c(=O)n(C)c(=O)n2C
inactive: [1] -46.9% | [2] -0.25% | [3] -4.05% | [4] -14.3% | [5] -18.1% | [6] -5.15%

Nc1nnc(-c2ccc(Cl)cc2)o1
inactive: [1] 21.3% | [2] -1.8% | [3] 21.2% | [4] 1.1% | [5] 0.05% | [6] 5.8%

COc1ccc(/C=N/Nc2nc(C)c3c(n2)Nc2ccccc2NC3=O)cc1
inactive: [1] -15.2% | [2] 10.2% | [3] 3.55% | [4] -1.95% | [5] -1.45% | [6] -19.8%

C[C@@]12CCC[C@H]1[C@@H]1CC=C3C[C@@H](S)CC[C@]3(C)[C@H]1CC2
inactive: [1] -6.75% | [2] 4.5% | [3] -3.25% | [4] -31.1% | [5] -6.9% | [6] -13.7%

NNC(=O)c1c(-c2cccnc2)cnc2ccccc12
inactive: [1] -29.4% | [2] -20.6% | [3] -29.3% | [4] -6.8% | [5] -4.8% | [6] -31.4%

COc1ccc2c(c1)CCCN2
inactive: [1] -3.4% | [2] -23% | [3] -4.05% | [4] -20.1% | [5] -13.3% | [6] 3.65%

CC1(C)CC2(C)Sc3ccccc3N2C(=S)N1 (stereo not given)
inactive: [1] -35.6% | [2] -2.15% | [3] 13.8% | [4] -19.6% | [5] -0.75% | [6] 17.9%

O=C(c1ccc(Cl)cc1)C1C(c2ccccc2)C1[N+](=O)[O-] (stereo not given)
inactive: [1] 11.2% | [2] -11.2% | [3] -3.2% | [4] -28.9% | [5] 16.4% | [6] 31%

Cc1ccc(N(C)C(=O)Nc2ccccc2)c(C)c1
inactive: [1] 4.1% | [2] 3.6% | [3] 8.6% | [4] -20.6% | [5] 4.55% | [6] -12.8%

Cc1cc(N=C2C=CC(=O)C=C2)ccc1O
inactive: [1] 40.5% | [2] 21.6% | [3] 30.4% | [4] 10.2% | [5] 15.9% | [6] 25.6%

O=C(Cc1n[nH]c(=S)nc1CC(=O)c1ccccc1)c1ccccc1
inactive: [1] -2.05% | [2] 0.85% | [3] 5.2% | [4] -17.5% | [5] -27.9% | [6] 7.4%

Cc1c(C(N)=O)c(-c2ccccc2)c(-c2ccccc2)n1Nc1ccccc1
inactive: [1] 16.9% | [2] -2.65% | [3] 13.7% | [4] 11.9% | [5] -5.05% | [6] 23.7%

O=[N+]([O-])c1cccc2ccc(N/N=C/c3ccccc3O)nc12
inactive: [1] 18.8% | [2] -4.05% | [3] 42.2% | [4] 1.85% | [5] 7.25% | [6] 19.8%

CCCSc1cc(Cl)c(C)cc1S(=O)(=O)n1cc[nH]c1=O
inactive: [1] 11.9% | [2] 7.3% | [3] 9.15% | [4] 5.75% | [5] 13.3% | [6] 35.7%

O=C(O)c1ccc2c(c1)Cc1ccccc1-2
inactive: [1] 30.5% | [2] 47.9% | [3] 51.3% | [4] 45.1% | [5] 35.6% | [6] 42%

COc1cc(C)cc2c(-c3c(OC(C)=O)cc(OC(C)=O)c4c3C[C@H](C)N(C(C)=O)[C@H]4C)cc(-c3cc(-c4c(OC(C)=O)cc(OC(C)=O)c5c4C[C@H](C)N(C(C)=O)[C@H]5C)c4cc(C)cc(OC)c4c3O)c(O)c12
inactive: [1] 41% | [2] 31.5% | [3] 34.5% | [4] 7.65% | [5] -44% | [6] 16.4%

O=[N+]([O-])C1CCC(N=Nc2c(O)ccc3ccccc23)CC1 (stereo not given)
inactive: [1] -9.95% | [2] 3.6% | [3] 4.65% | [4] -27% | [5] -50.6% | [6] -0.6%

CCOC(=O)Cc1csc(N=Nc2c(O)[nH]c3ccccc23)n1
inactive: [1] -2.55% | [2] -12.8% | [3] 10.6% | [4] 7.9% | [5] 5.85% | [6] 17.6%

Brc1cccc(C2ON=C(c3ccccc3)N2C23CC4CC(CC(C4)C2)C3)c1 (stereo not given)
inactive: [1] 2.2% | [2] -7.45% | [3] -1.75% | [4] -14.7% | [5] -7.55% | [6] -7.7%
